Assay outcomes: PubChem, National Center for Advancing Translational Sciences (NCATS)
CHX counter: Cycloheximide Counterscreen for Small Molecule Inhibitors of Shiga Toxin. 12% of 300,000 active. cell reporter, cycloheximide protein synthesis inhibition counterscreen. AID 2314, 2010. max response, %; in the data active = max response mostly above about 13%, no sharp cut-off; inactive = mostly below about 14%; note: read at 38.3 µM for the half of the compounds with a filed dose; 0% is about no effect
Pf growth 96h: Primary qHTS for delayed death inhibitors of the malarial parasite plastid, 96 hour incubation; Potency, µM (series often up to 28.7 µM), for inactives: at the top dose activity change, negative = inhibition, most hits filed as inhibitors; 6.9% of 320,000 active; P. falciparum luciferase reporter growth, 96 h; AID 504834, 2011; note: potency is the fitted concentration of half-maximal effect; % is set by controls: 0 for no effect and ±100 for the full control effect
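P. falciparum expressing integrated firefly luciferase grown in erythrocytes (2% hematocrit, 0.05% parasitemia final) with compounds for 96 hours at 37 C, 5% CO2. Growth inhibition read as loss of luminescence after adding luciferase detection reagent.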
Shiga toxin inh: A qHTS for Small Molecule Inhibitors of Shiga Toxin; 9.2% of 290,000 active; Vero cells, Shiga toxin protein synthesis inhibition reporter; inhibition, % at 38.7 µM; in the data active = inhibition mostly above about 28%, no sharp cut-off; inactive = mostly below about 43%; note: 0% is about no effect
HCMV inh: qHTS Assay for inhibitors of the human cytomegalovirus (HCMV) | HFF cells, HCMV-luciferase reporter, 72 h; active compounds read low | activity change, negative = inhibition, % at 57.5 µM | 4.5% of 410,000 active; in the data active = activity change below about -60%; inconclusive = no clear call, values can overlap the other calls; inactive = above about -39%; note: % is set by controls: 0 for no effect and ±100 for the full control effect
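Two-dose cell screen: HFF monolayers treated with compounds and infected with luciferase-expressing HCMV at 1 PFU/cell, 72 h at 37C, then lysed for luciferase measurement.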
Pf growth 48h: Primary qHTS for delayed death inhibitors of the malarial parasite plastid, 48 hour incubation; P. falciparum luciferase growth in erythrocytes, 48 h; 5.9% of 310,000 active; Potency, µM (top dose mostly 28.7 µM), inactives show at the top dose activity change, negative = inhibition, actives largely listed as inhibitors; note: potency is the fitted concentration of half-maximal effect; % is set by controls: 0 for no effect and ±100 for the full control effect
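Growth was read as firefly luciferase luminescence after a 48 h, 37 C, 5% CO2 exposure of compounds to reporter-bearing P. falciparum cultures (0.1% parasitemia, 2% hematocrit final) in Albumax-supplemented RPMI 1640.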
Numbers without * were called inactive; u = inconclusive; x = no result given. Sampled rows, rich in hits. Any-hit rate of the full collection: about 20%. Unless noted, calls come from the whole dose curve; as a rule, active = well fitted inhibition curve with a large enough effect; inconclusive = small, poorly fitted or top-dose-only effect, or another doubt; inactive = no such curve, though single readings can be large or run the other way.

SMILES | CHX counter | Pf growth 96h | Shiga toxin inh | HCMV inh | Pf growth 48h
COc1cc(OC)cc(C(=O)NCCC(=O)NCCc2ccc(OC)c(OC)c2)c1 | -2.5 | u | -15.3 | -16.8 | 31.5%
Cc1cc(F)ccc1S(=O)(=O)N1CCCOC1CNC(=O)C(=O)NCCCN1CCOCC1 (centres undefined) | 9.2 | u | -12.7 | 20.6 | 7.9%
COc1ccc(C)cc1NC(=O)CCNS(=O)(=O)c1ccc2c(c1)CC(C)N2C(C)=O (centres undefined) | -2.2 | u | -4.6 | -25.0 | 4.0%
CNc1cnc(-c2ccc(C(=O)N3CCOCC3)cc2)cn1 | x | x | x | 36.2 | x
CC(=O)C1=C(O)C(CSCc2ccccc2)N(C)C1=O (centres undefined) | x | x | x | 29.5 | x
CC(Oc1cc2oc(=O)c3c(c2cc1Cl)CCC3)C(=O)NCc1ccccn1 (centres undefined) | -4.4 | 6.8% | -3.3 | 0.0 | 24.6%
Cc1nc(N2CCN(c3ccccn3)CC2)c2c(C)c(C(=O)Nc3c(F)cc(F)cc3Br)sc2n1 | -2.8 | 28.4% | 37.5 | u | 11.7µM*
COC(=O)C1=C(CCc2ccccc2)NC(=O)NC1c1ccc([N+](=O)[O-])cc1 (centres undefined) | x | x | x | -10.1 | x
Cc1cc(C(=O)CSc2nnnn2C)c(C)n1C1CC1 | 56.1* | 194.7% | 150.6* | 60.8 | 376.7%
c1nc2nc3c(c(N4CCOCC4)n2n1)CCCC3 | 1.0 | -15.3% | 12.6 | 33.3 | 13.8%
O=C1/C(=C\c2ccc(O)c(O)c2)Oc2cc(O)ccc21 | 6.7 | x | 19.3 | x | x
Cc1ccn(C(=O)c2ccc(NC(=O)C3CCCCC3)cc2)n1 | 17.0 | -9.0% | 38.7 | -31.8 | 20.7%
O=C(c1ccco1)C(O)c1ccco1 (centres undefined) | -0.3 | 28.1% | 3.2 | -61.8* | x
CCN(C(=O)CCS(=O)(=O)c1cc2c(cc1C)NC(=O)CO2)c1cccc(C)c1 | x | x | x | -102.9* | x
O=C(COC(=O)c1ccco1)Nc1cccc(S(=O)(=O)N2CCOCC2)c1 | x | x | x | -6.6 | x
CNc1ccccc1C(=O)OCC(=O)c1ccccc1 | 45.5* | 109.3% | 32.6* | x | 120.3%
CC(C(=O)Nc1ccccc1Br)c1ccc([N+](=O)[O-])cc1 (centres undefined) | -1.9 | 4.15µM* | -2.1 | u | 13.1µM*
O=C(COc1cccc2cccnc12)N1CCc2ccccc21 | 18.4* | 0.0% | 63.1* | u | 2.0%
COc1ccccc1N1CCN(C(=O)c2ccc3ncsc3c2)CC1 | x | x | x | -7.5 | x
O=C(CCS(=O)(=O)c1cccc2nsnc12)NCc1ccccc1Cl | -2.5 | 9.28µM* | 33.4 | 26.3 | 7.5%
Clc1ccc(SCCCCN2CCOCC2)cc1 | 10.9 | -8.5% | 35.3 | -12.0 | 1.8%
CCOC(=O)C1CCN(c2c(N3CCCCCC3)c(=O)c2=O)CC1 | 8.8 | 10.4µM* | -9.0 | u | 11.6%
O=C(CCCN1C(=O)/C(=C\c2cccs2)SC1=S)NNC(=O)c1ccncc1 | -1.8 | 7.9% | -4.3 | -60.7* | 0.0%
CC(CNC(=O)CCCn1c(=O)c2cccn2c2ccc(F)cc21)c1ccccc1 (centres undefined) | x | x | x | -13.9 | x
C#C[C@]1(OC(C)=O)CC[C@H]2[C@@H]3CCC4=C/C(=N/O)CC[C@@H]4[C@H]3CC[C@@]21CC | x | 0.953µM* | x | x | -11.3%
SMILES | CHX counter | Pf growth 96h | Shiga toxin inh | HCMV inh | Pf growth 48h
O=C(CNC(=O)c1ccccc1F)OCc1cc(=O)n2nc(C3CC3)sc2n1 | x | x | x | -6.1 | x
Cn1c(N)c(C(=O)COC(=O)CNS(=O)(=O)c2cccc(Cl)c2)c(=O)n(C)c1=O | -3.0 | 2.2% | -3.2 | 16.2 | 50.4%
O=C(O)c1csc(Cc2ccccc2)n1 | 1.2 | 42.2% | -5.3 | -29.5 | 18.9%
CN1/C(=C\C(=S)NC(=O)c2ccc([N+](=O)[O-])cc2)C(C)(C)c2ccccc21 | -0.7 | 25.0% | 1.4 | -36.1 | -1.4%
S=C(NCc1ccccn1)Nc1ccccc1 | 7.0 | 65.7% | 10.4 | -14.7 | 37.7%
CN(c1ccccc1)S(=O)(=O)c1cccc(C(=O)OCC(=O)NCCCN2CCCC2=O)c1 | 6.8 | u | -13.0 | 1.5 | -10.9%
CN(Cc1ccc(F)cc1)C(=O)C(Cc1ccccc1)NC(=O)c1ccccc1 (centres undefined) | x | 13.0% | x | -17.3 | u
CC(C(=O)NC1CCCCCC1)c1ccc([N+](=O)[O-])cc1 (centres undefined) | -3.1 | 8.28µM* | x | u | -17.1%
N#Cc1ccc(C(=O)Nc2cccc(S(=O)(=O)NC3=NCCC3)c2)cc1 | x | x | x | -9.6 | x
CCOC(=O)C(=O)N1CCC(C(=O)OCC)CC1 | 28.0* | 13.7% | 28.9 | 6.8 | -10.9%
COc1ccc(CN(C(=O)Cn2nnc(-c3ccc(C)o3)n2)C(C(=O)NCC2CCCO2)c2ccco2)cc1 (centres undefined) | 16.7* | 25.1% | 0.5 | 2.6 | -3.2%
O=C(N/N=C/c1ccc(OC2CSC2)cc1)c1ccccc1 | 50.2* | u | 127.2* | 151.0 | 11.7µM*
COC(=O)c1cccc(C23CC4(C2)[C@H](CN(Cc2cccnc2)[C@@H]4c2ccccc2)C3c2ccccc2)c1 (some centres undefined) | 1.3 | 5.86µM* | -1.7 | -6.9 | 11.7µM*
O=C(CSc1nccn1-c1ncc(C(F)(F)F)cc1Cl)c1ccc(Br)cc1 | 30.6* | 86.7% | 102.3 | x | 49.8%
COc1ccc(CNC(=O)c2cc3ccccn3n2)cc1OC | x | x | x | 12.6 | x
Cc1cccc(C(=O)Nc2ccc3c(c2)CC2(C(=O)N(C)C(=O)N(C)C2=O)C2CCCN32)c1 (centres undefined) | 1.7 | 8.28µM* | 22.8 | x | u
COc1cc(Oc2ccccc2)nc(N)n1 | x | x | x | 38.0 | x
Fc1ccc(NC(=S)NCc2ccccn2)cc1 | 16.3* | 156.8% | 46.3* | 27.4 | 44.9%
Cc1nc(N2CCN(c3ccccn3)CC2)c2c(C)c(C(=O)Nc3ccc(Cl)cc3)sc2n1 | -1.8 | 6.7% | 13.4 | u | u
CCCCCc1nc(-c2nonc2N)no1 | -0.6 | 149.8% | -3.9 | 22.7 | 7.3%
CC1CCN(CCOCCOc2ccc(Cl)cc2Br)CC1 | -3.8 | 6.57µM* | -32.7 | 9.5 | u
O=C(Oc1c(CN2CCOCC2)cc(Cl)c2cccnc12)c1ccccc1Br | 1.7 | 10.4µM* | 6.4 | -67.2* | 1.85µM*
O=C(Cc1c(O)c2ccccc2[nH]c1=O)NCc1ccccc1F | 60.2* | -10.6% | 93.5* | -24.5 | 3.3%
C[C@H]1CN([C@@H](C)CO)C(=O)CCCn2nncc2CO[C@@H]1CN(C)Cc1ccccc1C(F)(F)F | x | x | x | -19.0 | x
CCOCc1cc(CN2CCN(c3cccc(Cl)c3)CC2)c(O)c2ncccc12 | x | x | x | -100.2* | x
SMILES | CHX counter | Pf growth 96h | Shiga toxin inh | HCMV inh | Pf growth 48h
Cc1ccc(CN(C(=O)c2ccc(Cl)c([N+](=O)[O-])c2)C2CCS(=O)(=O)C2)o1 (centres undefined) | 21.7 | 29.9% | 31.0 | -31.1 | 18.4%
Cc1ccc(C)c(OCCCN2CCNCC2)c1 | -4.2 | u | -3.4 | 38.8 | 25.7%
COC(=O)Nc1ccc(S(=O)(=O)NCCCCCC(=O)O)cc1 | -2.2 | 2.94µM* | 1.2 | -21.4 | 6.6%
O=C(Nc1nnc(C2CCCCC2)s1)c1cccs1 | 28.4* | 194.5% | 21.8 | 28.4 | 275.0%
CCOc1ccccc1CNC(=O)CCNS(=O)(=O)c1ccc2[nH]c(=O)oc2c1 | -4.6 | u | 6.0 | -33.4 | u
COc1ccccc1Cn1nnc2c(=O)[nH]c(C3CCN(C(=O)c4ccc(C)cc4)CC3)nc21 | 20.2 | 38.2% | -4.3 | -17.8 | u
